Measurements taken from PubChem BioAssay (EPA / NIEHS).
Results filed as inconclusive are left out. Activity calls are given as the source filed them. How the source made its calls, unless noted: active means hit-call score of the fitted dose curve at least 0.9, where 1 is the maximum; inactive means score below 0.9.

Legend:
[1] = BSK_SAg_PBMCCytotoxicity: PBMC Cytotoxicity Assessment in the BioMAP Diversity Plus: SAg Assay (AID 2283093); details: primary human HUVEC with PBMC;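 further: PBMC viability measured as Alamar Blue reduction fluorescence at 546/580 nm; fitted both ways against DMSO so a hit may be loss or gain of signal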;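 on AC50: PBMC superantigen activated with SEB plus TSST-1 one hour after compound addition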
Method in brief: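 Alamar Blue reduction (6 h, 546/580 nm) reports PBMC cytotoxicity after 90 h superantigen activation (SEB, TSST-1; 20 ng/mL final each) with 1 h compound pre-treatment. Gain or loss of signal fitted versus DMSO.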

[2] = read-out: Interleukin-8 (IL8), CXCL8 (gene 3576); assay: BSK_SAg_IL8: BioMAP Diversity Plus: SAg Assay for Interleukin-8 (IL8) Biomarker Activity (AID 2283094); details: primary human HUVEC with PBMC; actives raise or lower the signal
Method in brief: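 ELISA readout of IL-8 from a superantigen-activated endothelial/PBMC primary human co-culture, taken 24 h post-dosing and fitted in both directions against DMSO; parallel SRB total-protein staining flags overt cytotoxicity.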

[3] = BSK_SAg_Proliferation: Cell Proliferation Assessment in the BioMAP Diversity Plus: SAg Assay (AID 2283095); details: primary human HUVEC with PBMC;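 further: relative cell number as total protein by SRB absorbance in sub-confluent culture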
Method in brief: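 Relative cell number in the endothelial cell/PBMC co-culture was quantified at 96 h by SRB staining (0.1% SRB, 10% TCA fixation, read at 560 nm). Curves were fitted in both directions relative to DMSO baseline.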

[4] = BSK_SAg_SRB: Viability Assessment in the BioMAP Diversity Plus: SAg Assay (AID 2283096); details: primary human HUVEC with PBMC;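 further: cells read one day after compound addition; hits may be either gain or loss of signal compared with DMSO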
Method in brief: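 This overt-cytotoxicity endpoint quantifies protein in human endothelial/PBMC co-cultures at 24 h using SRB absorbance (560 nm) after trichloroacetic acid fixation. Values reflect signal change from the DMSO negative control, fitted bidirectionally.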

[5] = molecular target: human CYP19A1, CYP19A1 (gene 1588) (UniProt P11511); assay: NVS_ADME_hCYP19A1: NovaScreen (NVS) CYP450-related Enzyme Activity (ADME) Assay for human CYP19A1 (AID 2283098; active means hit-call score of the fitted dose curve at least 0.9, where 1 is the maximum)
Method: NVS_ADME_hCYP19A1 is a biochemical, single-readout assay that uses extracted gene-proteins in a cell-free assay. Measurements were taken 0.5 hour after chemical dosing in a 384-well plate.NVS_ADME_hCYP19A1 is one of one assay component(s) measured or calculated from the NVS_ADME_hCYP19A1 assay. It is designed to make measurements of enzyme activity, a form of enzyme reporter, as detected with fluorescence intensity signals by Fluorescence technology.Data from the assay component NVS_ADME_hCYP19A1 was analyzed into 1 assay endpoint. This assay endpoint, NVS_ADME_hCYP19A1, was analyzed in the positive analysis fitting direction relative to Acetonitrile as the negative control and baseline of activity. Using a type of enzyme reporter, loss-of-signal activity can be used to understand changes in the enzymatic activity as they relate to the gene CYP19A1. Furthermore, this assay endpoint can be referred to as a primary readout, because this assay has produced multiple assay endpoints where this one serves a enzymatic activity function. To generalize the intended target to other relatable targets, this assay endpoint is annotated to the cyp intended target family, where the subfamily is steroidogenesis-related.
Binding assays used specific radioligands (tritiated, iodinated) with non-radioactive competitive displacement ligands in agonist or antagonist protocols (as indicated) and various reference compounds and inhibitors to titrate specific binding to receptors and transporters. Most enzyme assays (CYPs, kinases, phosphatases, proteases, HDACs) used recombinant protein and specific substrates (fluorescence mostly, some colorimetric and radioactive) and inhibitors, followed by a biochemical separation of substrate and product. All assays for the biochemical HTS were initially run in duplicate at a single concentration (10 uM for CYP450 assays and 25 uM for all others). […] Each assay was run with positive and negative controls, and concurrent controls on every plate. The follow-up (secondary) screen tested active chemical-pairs in concentration series, as well as a few additional assays not tested in the primary screen, some selected negative inactives, and several cases re-run in the concentration series for confirmatory purposes.

[6] = molecular target: human CYP2A6, CYP2A6 (gene 1548) (UniProt P11509); assay: NVS_ADME_hCYP2A6: NovaScreen (NVS) CYP450-related Enzyme Activity (ADME) Assay for human CYP2A6 (AID 2283099; active means hit-call score of the fitted dose curve at least 0.9, where 1 is the maximum)
Method in brief: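 Recombinant human CYP2A6 from insect cells was incubated with chemical for 0.5 h and activity read by fluorescence. Single-concentration duplicates at 10 uM preceded concentration-response testing to 20 uM, with activity referenced to acetonitrile.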

[7] = molecular target: human CYP2D6, CYP2D6 (gene 1565) (UniProt P10635); assay: NVS_ADME_hCYP2D6: NovaScreen (NVS) CYP450-related Enzyme Activity (ADME) Assay for human CYP2D6 (AID 2283107; active means hit-call score of the fitted dose curve at least 0.9, where 1 is the maximum)
Method in brief: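 Compounds were first tested in duplicate at 10 uM against recombinant enzyme produced in insect cells, with substrate turnover measured by fluorescence after 1 hour. Decreased signal, referenced to acetonitrile vehicle, was taken as reduced enzyme activity. Active chemicals went on to concentration-response testing.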

Chain of human CYP2A6, CYP2A6 (gene 1548) (P11509 whole entry, looked up): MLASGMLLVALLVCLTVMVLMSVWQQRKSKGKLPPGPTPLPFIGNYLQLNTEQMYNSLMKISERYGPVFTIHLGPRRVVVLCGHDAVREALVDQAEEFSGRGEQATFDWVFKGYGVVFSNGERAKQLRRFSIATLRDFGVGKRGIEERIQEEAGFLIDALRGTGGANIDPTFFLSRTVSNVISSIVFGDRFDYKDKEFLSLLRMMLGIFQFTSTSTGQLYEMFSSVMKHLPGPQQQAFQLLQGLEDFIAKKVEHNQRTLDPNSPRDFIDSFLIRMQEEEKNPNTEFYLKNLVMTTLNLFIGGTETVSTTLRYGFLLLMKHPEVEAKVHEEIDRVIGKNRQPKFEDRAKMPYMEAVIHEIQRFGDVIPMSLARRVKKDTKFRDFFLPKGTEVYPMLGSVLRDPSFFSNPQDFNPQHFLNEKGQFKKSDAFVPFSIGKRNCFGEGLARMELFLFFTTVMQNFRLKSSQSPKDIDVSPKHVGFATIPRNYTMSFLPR
Chain of human CYP19A1, CYP19A1 (gene 1588) (P11511 whole entry, looked up): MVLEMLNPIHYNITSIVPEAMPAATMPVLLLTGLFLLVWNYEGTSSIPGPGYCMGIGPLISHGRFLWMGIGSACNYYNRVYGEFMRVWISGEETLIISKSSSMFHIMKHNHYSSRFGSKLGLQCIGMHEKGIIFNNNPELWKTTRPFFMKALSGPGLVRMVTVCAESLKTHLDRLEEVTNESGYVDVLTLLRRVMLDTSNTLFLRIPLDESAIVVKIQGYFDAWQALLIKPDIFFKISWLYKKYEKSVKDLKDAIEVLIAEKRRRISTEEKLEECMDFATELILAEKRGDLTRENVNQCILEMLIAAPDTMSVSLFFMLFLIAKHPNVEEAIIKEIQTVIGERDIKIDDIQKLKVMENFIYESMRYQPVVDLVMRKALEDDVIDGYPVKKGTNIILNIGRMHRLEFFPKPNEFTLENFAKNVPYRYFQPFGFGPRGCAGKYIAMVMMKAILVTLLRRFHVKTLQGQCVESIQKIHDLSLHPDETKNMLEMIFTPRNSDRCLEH
Chain of human CYP2D6, CYP2D6 (gene 1565) (P10635 whole entry, looked up): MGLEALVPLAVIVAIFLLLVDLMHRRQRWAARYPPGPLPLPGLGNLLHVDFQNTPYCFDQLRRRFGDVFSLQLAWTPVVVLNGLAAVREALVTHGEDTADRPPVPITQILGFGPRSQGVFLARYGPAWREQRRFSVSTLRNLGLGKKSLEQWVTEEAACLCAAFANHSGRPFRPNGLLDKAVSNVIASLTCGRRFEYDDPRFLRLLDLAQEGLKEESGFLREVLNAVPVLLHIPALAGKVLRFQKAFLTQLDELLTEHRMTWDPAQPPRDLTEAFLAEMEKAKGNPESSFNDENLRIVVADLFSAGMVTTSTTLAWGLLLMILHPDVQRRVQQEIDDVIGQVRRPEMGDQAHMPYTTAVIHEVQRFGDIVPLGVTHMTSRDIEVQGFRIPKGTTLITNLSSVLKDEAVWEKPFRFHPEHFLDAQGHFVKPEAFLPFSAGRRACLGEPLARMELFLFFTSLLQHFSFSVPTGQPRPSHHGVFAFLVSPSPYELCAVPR

CC(=O)CC(c1ccccc1)c1c(O)c2ccccc2oc1=O (stereo not drawn)
outcome [1]: inactive | outcome [2]: inactive | outcome [3]: inactive | outcome [4]: inactive

O=C1O[C@H]([C@H](O)CO)C(O)=C1O
outcome [1]: inactive | outcome [2]: inactive | AC50 [3]: 12 µM (active) | outcome [4]: inactive

CCCCC(CC)CO (stereo not drawn)
outcome [1]: inactive | outcome [2]: inactive | outcome [3]: inactive | outcome [4]: inactive

O=C1CCCCC1
outcome [1]: inactive | outcome [2]: inactive | outcome [3]: inactive | outcome [4]: inactive

CS(=O)(=O)c1ccc([C@@H](C[C@H]2CCC(=O)C2)C(=O)Nc2cnccn2)cc1Cl
outcome [1]: inactive | outcome [2]: inactive | outcome [3]: inactive | outcome [4]: inactive

Cc1cn([C@H]2C=C[C@@H](CO)O2)c(=O)[nH]c1=O
outcome [1]: inactive | outcome [2]: inactive | outcome [3]: inactive | outcome [4]: inactive

CC(C)COC(=O)CCCCC(=O)OCC(C)C
outcome [1]: inactive | outcome [2]: inactive | outcome [3]: inactive | outcome [4]: inactive

O=C(Oc1ccccc1)c1cccc(C(=O)Oc2ccccc2)c1
outcome [1]: inactive | outcome [2]: inactive | AC50 [3]: 24.2 µM (active) | outcome [4]: inactive

OCC(CO)n1cnc(-c2ccc(F)cc2)c1-c1ccnc(Oc2ccccc2)n1
AC50 [1]: 2.47 µM (active) | AC50 [2]: 0.24 µM (active) | AC50 [3]: 18.1 µM (active) | outcome [4]: inactive

CCCCC(CC)COP(=O)(OCC(CC)CCCC)OCC(CC)CCCC (stereo not drawn)
AC50 [1]: 0.197 µM (active) | outcome [2]: inactive | AC50 [3]: 5.3 µM (active) | AC50 [4]: 5.38 µM (active)

CC1=C(C)S(=O)(=O)CCS1(=O)=O
outcome [1]: inactive | outcome [2]: inactive | outcome [3]: inactive | outcome [4]: inactive

CC(C)OC(=O)C(C)(C)Oc1ccc(C(=O)c2ccc(Cl)cc2)cc1
outcome [1]: inactive | AC50 [2]: 29.1 µM (active) | AC50 [3]: 29.5 µM (active) | AC50 [4]: 28.9 µM (active)

O=C1c2c(O)cccc2Cc2cccc(O)c21
outcome [1]: inactive | outcome [2]: inactive | outcome [3]: inactive | outcome [4]: inactive

CCOCCOCCO
outcome [1]: inactive | outcome [2]: inactive | outcome [3]: inactive | outcome [4]: inactive

CCCCC(CC)COC(=O)CCCCCCCC(=O)OCC(CC)CCCC (stereo not drawn)
outcome [1]: inactive | outcome [2]: inactive | outcome [3]: inactive | outcome [4]: inactive

C=CCCCCCCCCCCCC
outcome [1]: inactive | outcome [2]: inactive | outcome [3]: inactive | outcome [4]: inactive

CCc1cc(C2=C(C(=O)O)N(c3ccccc3C(F)(F)F)S(=O)(=O)c3ccccc32)cc2c1OCO2
outcome [1]: inactive | outcome [2]: inactive | AC50 [3]: 15.3 µM (active) | outcome [4]: inactive

CCCCCCC(CCCCCCCCCCC(=O)OCC(COC(C)=O)OC(C)=O)OC(C)=O (stereo not drawn)
outcome [1]: inactive | outcome [2]: inactive | outcome [3]: inactive | outcome [4]: inactive

C/C=C/c1ccc(OC)cc1
outcome [1]: inactive | outcome [2]: inactive | outcome [3]: inactive | outcome [4]: inactive

O=[Si]=O
outcome [1]: inactive | outcome [2]: inactive | outcome [3]: inactive | outcome [4]: inactive

O=C(NS(=O)(=O)/C=C/c1cccs1)c1ccc(F)cc1Br
outcome [1]: inactive | outcome [2]: inactive | AC50 [3]: 3.54 µM (active) | outcome [4]: inactive

O=C(O)CC(O)(CC(=O)O)C(=O)O
outcome [1]: inactive | outcome [2]: inactive | outcome [3]: inactive | outcome [4]: inactive

CC(C)(C)c1ccccc1
outcome [1]: inactive | outcome [2]: inactive | outcome [3]: inactive | outcome [4]: inactive

Oc1ccccc1O
outcome [1]: inactive | outcome [2]: inactive | AC50 [3]: 24.5 µM (active) | AC50 [4]: 8.32 µM (active)

CC(C)c1cccc(C(C)C)c1
outcome [1]: inactive | outcome [2]: inactive | outcome [3]: inactive | outcome [4]: inactive

CCCCOC(=O)CCCCC(=O)OCCCC
outcome [1]: inactive | outcome [2]: inactive | outcome [3]: inactive | outcome [4]: inactive

CC(=O)O
outcome [1]: inactive | outcome [2]: inactive | outcome [3]: inactive | outcome [4]: inactive

CCCCCCCCCCCCCCOS(=O)(=O)O
AC50 [1]: 34.2 µM (active) | outcome [2]: inactive | outcome [3]: inactive | outcome [4]: inactive

COc1ccc(OC(F)(F)F)cc1CN[C@H]1CCCN[C@H]1c1ccccc1
AC50 [1]: 26.6 µM (active) | AC50 [2]: 12.4 µM (active) | AC50 [3]: 32.6 µM (active) | AC50 [4]: 31.1 µM (active)

c1ccc2occc2c1
outcome [1]: inactive | outcome [2]: inactive | outcome [3]: inactive | outcome [4]: inactive

C/C=C/C=C/C(=O)O
outcome [1]: inactive | outcome [2]: inactive | outcome [3]: inactive | outcome [4]: inactive | outcome [5]: inactive

CC1(C)C(=O)NC(=O)N1CO
outcome [1]: inactive | outcome [2]: inactive | outcome [3]: inactive | outcome [4]: inactive | outcome [6]: inactive

C#CC(O)C(CC)CCCC (stereo not drawn)
outcome [2]: inactive | outcome [3]: inactive | outcome [4]: inactive

COC(=O)CCC(=O)OC
outcome [2]: inactive | outcome [3]: inactive | outcome [4]: inactive

CC(=O)O[C@]1(C(C)=O)CC[C@H]2[C@@H]3C=C(Cl)C4=CC(=O)[C@@H]5C[C@@H]5[C@]4(C)[C@H]3CC[C@@]21C
outcome [2]: inactive | outcome [3]: inactive | AC50 [4]: 31.2 µM (active)

CN(C)C(=O)NC1(c2ccccc2)CCN(CCC[C@]2(c3ccc(Cl)c(Cl)c3)CCCN(C(=O)c3ccccc3)C2)CC1
AC50 [1]: 7.62 µM (active) | outcome [2]: inactive | AC50 [3]: 7.39 µM (active) | outcome [4]: inactive | outcome [6]: inactive | AC50 [7]: 1.25 µM (active)

Cc1occc(=O)c1O
outcome [2]: inactive | outcome [3]: inactive | outcome [4]: inactive
